# A selection: hits, their analogues and other compounds. The true share with any hit is near 19%.
# ELG1 DNA repair – qHTS screen for small molecules that inhibit ELG1-dependent DNA repair in human embryonic kidney (HEK293T) cells expressing luciferase-tagged ELG1. HEK293T ELG1-luciferase reporter, luminescence, 16 h; DNA damage induced by 5-fluorouridine. AID 504467, 2011. 2.3% of 330,000 active. Potency, µM (doses to about 46.1 µM), inactives show at the top dose activity change, negative = inhibition, hits mostly inhibitors; further: potency means the concentration at half of the fitted maximal effect; nearly all actives have a fitted effect of over 55% in size
#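 Cells (2,000 per well) received 5-fluorouridine plus test compound or DMSO and were incubated 16 hr at 37 °C, 5% CO2. Luciferase activity was read by luminescence 30 min after ONE-Glo addition; signal suppression marked inhibition of damage-induced ELG1 function.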
# TDP1 inh – qHTS Assay for Inhibitors of Tyrosyl-DNA Phosphodiesterase (TDP1). recombinant TDP1, AlphaScreen DNA substrate cleavage. Potency, µM (top dose mostly 130 µM), inactives show at the top dose activity change, negative = inhibition, usual class: inhibitors. 0.28% of 350,000 active; further: potency means the concentration at half of the fitted maximal effect; nearly all actives have a fitted effect of over 40% in size
# Target sequence (Q9NUW8 whole entry, looked up): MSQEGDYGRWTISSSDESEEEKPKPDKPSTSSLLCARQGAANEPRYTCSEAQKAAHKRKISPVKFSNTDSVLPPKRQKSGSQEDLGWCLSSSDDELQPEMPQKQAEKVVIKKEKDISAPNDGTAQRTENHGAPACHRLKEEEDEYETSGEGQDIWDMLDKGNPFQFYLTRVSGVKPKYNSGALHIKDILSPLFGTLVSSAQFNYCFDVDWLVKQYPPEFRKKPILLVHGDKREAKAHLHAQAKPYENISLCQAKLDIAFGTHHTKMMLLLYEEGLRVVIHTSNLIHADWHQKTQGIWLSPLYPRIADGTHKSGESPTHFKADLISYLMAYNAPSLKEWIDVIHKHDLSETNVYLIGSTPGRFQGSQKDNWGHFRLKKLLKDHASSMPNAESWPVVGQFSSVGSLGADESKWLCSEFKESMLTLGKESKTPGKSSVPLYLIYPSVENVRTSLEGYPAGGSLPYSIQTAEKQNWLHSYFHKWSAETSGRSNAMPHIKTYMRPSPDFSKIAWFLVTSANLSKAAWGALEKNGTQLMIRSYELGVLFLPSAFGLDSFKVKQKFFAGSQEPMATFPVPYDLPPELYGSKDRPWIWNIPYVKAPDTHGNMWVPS
#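 Enzyme-compound mixtures sat 15 min at room temperature, followed by a 5 min reaction with 15 nM final substrate and 10 min with AlphaScreen beads. Recombinant human Tdp1 was used at 1 nM final.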
# TDP1 cell noCPT – qHTS for Inhibitors of human tyrosyl-DNA phosphodiesterase 1 (TDP1): qHTS in cells in absence of CPT; 15% of 420,000 active; Potency, µM (titrated, usually from 46.2 µM), for inactives: top-dose activity change, negative = growth inhibition, most hits filed as inhibitors; DT40 Tdp1-/- hTDP1 cells, no CPT, ATP luminescence, 48 h; further: potency means the concentration at half of the fitted maximal effect; nearly all actives have a fitted effect of over 55% in size
#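 Camptothecin absent (DMSO only). Human TDP1-complemented DT40 knockout cells, 400 cells/well, 37 °C for minimum 48 hr; ATP measured via CellTiter-Glo, 30 min dark incubation, luminescence.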
# IL-1B inflam inh – qHTS for Inhibitors of Inflammasome Signaling: IL-1-beta AlphaLISA Primary Screen | THP-1 LPS/ATP IL-1B secretion, AlphaLISA, 16 h; hits give low values | activity change, % at 57.5 µM | 4.7% of 360,000 active | AID 743279, 2014; in the data active means activity change below about -50%; inconclusive means mostly about -30% to -49%
#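 THP-1 cells pretreated 1 hr with compounds (up to 57.5 uM final), then stimulated with LPS (250 ng/mL final) plus ATP (1.25 mM final); secreted IL-1B measured by AlphaLISA after 16 hr, decreased signal indicating inhibition.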
# Giardia killer – Small Molecules that selectively kill Giardia lamblia: qHTS; Giardia lamblia trophozoite viability; activity change, % at 7.66 µM, hits read low; 0.15% of 340,000 active; AID 540267, 2011; in the data active means activity change below about -80%; inconclusive means between about -30% and that limit;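 further: parasites exposed to compound for two days anaerobically before the ATP read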
#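 Anaerobic 48 hrs incubation at 37 deg C of 100 trophozoites/well with test compounds; ATPLite 1-Step luminescence, 15-30 min RT, reports cellular ATP as viability.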
# TDP1 cell CPT – qHTS for Inhibitors of human tyrosyl-DNA phosphodiesterase 1 (TDP1): qHTS in cells in presence of CPT; 12% of 420,000 active; chicken DT40 Tdp1-/-;hTDP1 cells + 20 nM CPT, ATP luminescence, 48 h; Potency, µM (series often up to 46.2 µM), for inactives: at the top dose activity change, negative = growth inhibition, most hits filed as inhibitors; further: potency means the concentration at half of the fitted maximal effect; nearly all actives have a fitted effect of over 55% in size
#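 Cell growth measured by CellTiter-Glo luminescence after a minimum 48 h, 37 C compound exposure with 20 nM CPT in Tdp1-knockout DT40 cells stably expressing hTDP1, seeded 400/well; qHTS titration format.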
# * hit, by the source's call; ? = inconclusive; . = not tested or not shown. Unless noted, the call rests on the fitted dose curve; in most records, active means well fitted curve in the direction sought with a large enough effect; inconclusive means small, poorly fitted or top-dose-only effect, or another doubt; inactive means no such curve, though single readings can be large; an effect the other way counts as inactive or inconclusive. On the % scale 0 is the no-effect control and ±100 the full control effect.
SMILES,ELG1 DNA repair,TDP1 inh,TDP1 cell noCPT,IL-1B inflam inh,Giardia killer,TDP1 cell CPT
C/C=C/c1ccc(OCC(=O)N2CCc3cc(OC)c(OC)cc3C2)c(OC)c1,-11%,8%,23µM*,?,4,?
COc1ccccc1NC(=O)Nc1ccc(-n2ccc(C(F)(F)F)n2)cc1,?,2%,26µM*,-71*,25,?
CCN(C(=O)COC(=O)CCC(=O)c1ccc(Cl)cc1)c1c(N)n(Cc2ccccc2)c(=O)[nH]c1=O,.,.,23µM*,-7,3,18µM*
CCCCNS(=O)(=O)c1cccc(NC(=O)[C@H]2C[C@H](O)[C@@H](CO)O2)c1,.,.,1%,15,.,-14%
COc1ccc(SCc2cc(=O)c3cc(Cl)ccc3[nH]2)cc1,.,3%,3.7µM*,.,.,21µM*
Cc1ccc(-n2ncc(C(=O)NCCN3CCOCC3)c2C2CCN(C(=O)OC(C)(C)C)CC2)c(C)c1,.,0%,?,.,.,0%
CCOC(=O)C1(CCCc2ccccc2)CCN(S(=O)(=O)N(C)C)CC1,-11%,.,?,?,15,?
C/C(=N\NC(=O)c1cc(-c2ccncc2)nc2ccccc12)c1ccc(OC(F)F)cc1,?,5%,?,14,16,?
O=C(COC(=O)c1ccccc1Cl)NCc1cccs1,.,.,0%,7,.,-4%
Cn1c(=O)oc2cc(S(=O)(=O)N3CCC(C(=O)N4CCN(c5ccccc5F)CC4)CC3)ccc21,.,6%,18µM*,.,.,?
CC1(C(=O)Nc2cccc3ccccc23)CCN1C(=O)C1(c2ccccc2)CCCC1 (centres undefined),.,.,18µM*,18,.,?
O=C1[C@H](Oc2ccccc2)[C@@H](c2ccncc2)N1c1ccncc1,26%,.,8%,5,0,-3%
O=C(NCc1cccc(F)c1)c1ccc(CS(=O)c2ccccc2Cl)o1 (centres undefined),.,5%,23µM*,.,.,16µM*
C[C@@H]1CN([C@@H](C)CO)C(=O)Cc2cc(NC(=O)Nc3ccc(F)cc3)ccc2O[C@@H]1CN(C)Cc1ccc(Cl)c(Cl)c1,?,4%,15µM*,-54*,-7,?
CC1CCN(CCCNC(=O)c2ccc(Cn3c(=S)[nH]c4ccc(Br)cc4c3=O)cc2)CC1,-5%,5%,.,.,.,.
O=C(NC1CCCCC1)C(c1cccs1)N(Cc1cccs1)C(=O)c1ccco1 (centres undefined),?,2%,9.2µM*,-12,-3,15µM*
CC(C)N1CCc2c(sc(NC(=O)c3cc(-c4cccs4)nc4ccccc34)c2C(N)=O)C1,?,8%,9.2µM*,-21,19,18µM*
C[C@@H]1CN([C@@H](C)CO)C(=O)c2cc(NC(=O)c3ccccc3)ccc2O[C@@H](C)CCCCO[C@@H]1CN(C)S(=O)(=O)c1ccc(F)cc1,.,.,21µM*,-18,.,?
O=C(O)CCSC1CC(=O)N(c2ccccc2)C1=O (centres undefined),1%,.,10%,14,-3,-7%
COCCNC(=O)c1ccc(N2CCCCC2)c(NS(=O)(=O)c2ccc(C)cc2)c1,0%,7%,?,-1,34,?
Cc1nnc(SCC(=O)N2CCCC(C(=O)c3ccc(Cl)cc3)C2)o1 (centres undefined),-13%,-1%,-8%,35,15,5%
CC(OC(=O)c1cc2ccccc2cc1O)C(=O)Nc1ccc(S(N)(=O)=O)cc1 (centres undefined),-7%,3%,-23%,0,-22,-12%
COc1ccc(NC(=O)CCCSc2ccccc2)cc1,18%,4%,3%,29,0,1%
O=C(NC(=S)Nc1cc(-c2nc3ccccc3[nH]2)ccc1Cl)c1ccc2c(c1)OCO2,?,5%,3.7µM*,-22,5,5.2µM*
CC(C)Cc1nn2c(=O)cc(CSCC(=O)Nc3ccccc3F)nc2s1,9%,3%,9%,10,12,0%
SMILES,ELG1 DNA repair,TDP1 inh,TDP1 cell noCPT,IL-1B inflam inh,Giardia killer,TDP1 cell CPT
Cc1ccc(-c2noc(CN(C3CCCCC3)S(=O)(=O)c3ccc(C)cc3)n2)cc1,.,0%,10µM*,.,.,13µM*
COc1ccccc1CNC(=O)CN(C)S(=O)(=O)c1ccc2c(c1)n(C)c(=O)c(=O)n2C,26%,3%,11%,8,-4,-2%
Nc1nnnn1/N=C/c1ccccc1C(F)(F)F,4%,3%,18µM*,0,-19,12µM*
Cn1c(=O)c2c(nc(NCCCO)n2Cc2cccc(Br)c2)n(C)c1=O,-14%,3%,?,32,10,?
O=C(OCC#CCSc1nnc(-c2cccc3ccccc23)o1)c1sc(Cl)c(Cl)c1Cl,.,-2%,.,.,.,.
Cc1ccc2nc(-c3ccccn3)cc(C(=O)N3CCN(c4ncccn4)CC3)c2c1,?,2%,13µM*,1,-10,21µM*
COc1ccc(NC(=O)C2=C(C)Nc3c(C(=O)Nc4ccc(C)cc4)cnn3C2c2cccc(Cl)c2)cc1 (centres undefined),.,0%,-27%,.,.,?
Cc1ccc(O)c(C(=O)c2cc(C#N)c3nc4ccccc4n3c2)c1,?,1%,9.2µM*,-16,-23,?
O=C(c1ccccc1)c1ccc(NCCCn2ccnc2)c([N+](=O)[O-])c1,-12%,.,?,-74*,-14,-29%
O=C(CSc1nnc(C2CC2)n1CC1CCCO1)Nc1ccc(Cl)cc1 (centres undefined),20%,0%,-18%,9,14,-15%
CC(=O)c1cc(-c2ccccc2)n(CCC(=O)NC2CCCCCCC2)c1C,-30%,5%,23µM*,-24,66,?
CCS(=O)(=O)N1N=C(c2ccccc2)CC1c1ccc2nccnc2c1 (centres undefined),0%,8%,10µM*,-3,11,?
O=C(NC1CC1)c1cccc2c1C(=O)c1ccc(N3CCC(N4CCCCC4)CC3)cc1S2(=O)=O,.,.,-27%,1,.,-2%
CC[C@@H]1C=C(C(=O)O)[C@H](c2ccc(Cl)cc2)N1S(=O)(=O)c1ccc(C)cc1,-7%,2%,-7%,21,1,5%
CCc1ccc(NC(=O)CSc2ccc3nc(-c4ccc(OC)cc4)cn3n2)cc1,.,-5%,?,.,.,?
O=C(c1cccc(N2C(=O)C3C4C=CC(C4)C3C2=O)c1)N1CCCc2ccccc21 (centres undefined),-24%,-1%,?,18,6,-9%
O=C(NCc1ccccc1)c1ccc(Cl)c(S(=O)(=O)N2CCCC2)c1,?,-2%,18µM*,?,0,-23%
COc1ccc(N2CCN(C(=O)c3ccc4c(=O)n5c(nc4c3)CCCCC5)CC2)cc1,-16%,.,?,-15,13,-27%
CCN1CCn2c3c(c4cc(Cl)ccc42)CCCC31 (centres undefined),4%,7%,?,-10,-27,?
COc1ccc(C(c2nnnn2C(C)(C)C)N2CCN(C/C=C/c3ccccc3)CC2)cc1 (centres undefined),.,.,?,-16,.,?
O=C1OC[C@@H]2CCCN2C(=O)[C@@H](CC(=O)N(CCO)Cc2ccccc2)C/C=C\C[C@H]1Cc1ccc(F)cc1,?,1%,15µM*,-17,-3,?
CSc1ccc(CCNC(=O)C2CCN(c3nc4ccccc4nc3C(F)(F)F)CC2)cc1,.,-3%,12µM*,.,.,15µM*

# Screening data from PubChem BioAssay.
